MITF TRPM1 inh = inhibitors of MITF-dependent TRPM1 promoter reporter, primary screen, cell-based, SK-MEL-5, single point, luciferase | hit rate 0.83% among 330,000 | SK-MEL-5 TRPM1 promoter luciferase, 24 h | inhibition, % at 12.5 µM | AID 488899, 2010;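 active means mean inhibition across replicates of 60% or more, whatever share of single replicates reaches that level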
HIF-2a inh = HIF-2a reporter inhibitors, primary screen, luminescence, 786-0 RCC cells; inhibition, % at 18.8 µM; hit rate 0.72% among 360,000; 786-0 RCC cells HIF-2a reporter, luciferase luminescence, overnight;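 active means inhibition of the luminescence signal of 40% or more relative to plate controls, in a single-dose primary screen at 18.75 µM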
LMP1 NFkB inh = EBV LMP1-driven NF-kappaB luciferase reporter inhibitors, primary screen, cell-based, luminescence, single point; inhibition, % at 12.5 µM; LMP1-induced NF-kappaB luciferase reporter cells; hit rate 0.69% among 350,000; in the data active means inhibition above about 41%
KKLEB tox = cytotoxicity in KKLEB CF airway cells, primary screen, cytotoxicity control for CF NF-kB inhibitor project, cell-based, uHTS, fluorescence assay plates; KKLEB CF airway cells viability, ATPlite luminescence, overnight; hits give low values; cells stimulated with P. aeruginosa culture filtrate; activity change (cytotoxicity), % at 5 µM; hit rate 0.36% among 360,000;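 active means corrected activity change at or below -50% at 5 µM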
CF NFkB block = inhibitors of PAF-induced NF-kB signaling, primary screen, cell-based, GFP fluorescence, uHTS; KKLEB NF-kB-GFP reporter, GFP fluorescence overnight; inhibition, % at 5 µM; hit rate 0.86% among 360,000; AID 588850, 2011;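 active means at least 50% inhibition at 5 µM, scaled per plate between neutral and stimulator controls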;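 further: PAF is a Pseudomonas aeruginosa culture filtrate used as stimulus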
Peg3 promoter = Peg3 promoter-driven luciferase inhibitors, primary screen, cell-based, HeLa, luciferase luminescence | inhibition, % at 20 µM | HeLa PEG-Prom luciferase reporter, overnight | hit rate 1.7% among 360,000;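 active means inhibition of at least 50% at 20 µM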
Mdm2-MdmX confirm = retested Mdm2-MdmX interaction blockers, confirmation, cell-based, luminescence, single concentration, set 2 | shares compounds with HIF-2a inh | SaOS-2 split-luciferase Mdm2/MdmX complementation | inhibition, % at 8 µM | hit rate 99% among 740 | AID 504601, 2011;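 active means mean inhibition of the luminescence signal across two replicates at or above 26 percent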
Target sequence (O15151 whole entry, looked up): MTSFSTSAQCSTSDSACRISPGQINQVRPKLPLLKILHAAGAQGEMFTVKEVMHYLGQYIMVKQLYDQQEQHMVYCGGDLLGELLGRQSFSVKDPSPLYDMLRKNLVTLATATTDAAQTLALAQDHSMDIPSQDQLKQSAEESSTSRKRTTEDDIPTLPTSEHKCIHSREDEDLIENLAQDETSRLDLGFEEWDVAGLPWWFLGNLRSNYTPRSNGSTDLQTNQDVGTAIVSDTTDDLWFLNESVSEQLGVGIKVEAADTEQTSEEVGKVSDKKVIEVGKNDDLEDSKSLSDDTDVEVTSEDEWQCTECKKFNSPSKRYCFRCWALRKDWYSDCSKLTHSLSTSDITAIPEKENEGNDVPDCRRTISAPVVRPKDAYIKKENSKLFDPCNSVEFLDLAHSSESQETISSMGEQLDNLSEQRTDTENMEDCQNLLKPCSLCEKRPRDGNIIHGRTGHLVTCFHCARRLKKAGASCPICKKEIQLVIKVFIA
Target sequence (Q00987 whole entry, looked up): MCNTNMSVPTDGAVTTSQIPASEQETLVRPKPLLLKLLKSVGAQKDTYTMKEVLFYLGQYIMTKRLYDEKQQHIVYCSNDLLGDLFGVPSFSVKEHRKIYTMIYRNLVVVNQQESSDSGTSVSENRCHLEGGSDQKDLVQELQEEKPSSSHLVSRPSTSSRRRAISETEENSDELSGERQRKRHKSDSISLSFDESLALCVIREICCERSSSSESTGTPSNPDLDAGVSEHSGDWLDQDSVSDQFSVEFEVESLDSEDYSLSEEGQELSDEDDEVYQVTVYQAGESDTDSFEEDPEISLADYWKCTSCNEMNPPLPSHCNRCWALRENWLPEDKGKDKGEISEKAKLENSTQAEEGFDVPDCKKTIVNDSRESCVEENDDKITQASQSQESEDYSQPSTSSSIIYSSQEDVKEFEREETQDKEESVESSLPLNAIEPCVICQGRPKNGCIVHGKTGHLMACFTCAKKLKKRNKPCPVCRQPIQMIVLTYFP
HIF-2a inh conf = HIF-2a reporter inhibitor retest, confirmation, luminescence, 786-0 RCC cells; AID 651580, 2012; HIF-2a luciferase reporter luminescence, overnight; shares compounds with HIF-2a inh; inhibition, % at 18.8 µM; hit rate 56% among 1,800;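 active means mean inhibition across four replicates of at least 40 percent at the single tested concentration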
HIF-1a counter = HIF-1a luciferase reporter signal reduction – MiaPaCa-2 cells, single concentration, counter-screen for HIF-2a inhibitor project, confirmation. hit rate 72% among 1,800. inhibition, % at 18.8 µM. MiaPaCa-2 HIF-1a luciferase reporter, desferoxamine, overnight. shares compounds with HIF-2a inh;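 active means mean inhibition of the reporter signal across four replicates at the single tested dose of 50% or more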
Of the large screens only hits and unclear results are named; the others gave an inactive call (follow-up assays come after a bar, where shown). Shown are actives, neighbours in structure and some others; about 3% of the full set was active somewhere.

Cn1nnnc1Sc1ncnc2scc(-c3cccc4c3sc3ccccc34)c12	HIF-2a inh 62, Peg3 promoter 98 | HIF-2a inh conf inactive | HIF-1a counter 102
C=CCS(=O)(=O)c1nc2ccccc2s1	HIF-2a inh 88, CF NFkB block 52, Peg3 promoter 104 | HIF-2a inh conf inactive | HIF-1a counter inactive
Cc1cc(C)cc(C(=O)NC(=S)Nc2ccc(-c3cc4ccccc4oc3=O)cc2)c1	HIF-2a inh 82.1, KKLEB tox -56.7, CF NFkB block 57.2 | HIF-2a inh conf 75.5 | HIF-1a counter inactive
CCN1C(=O)N(CC)C(O)(c2ccccc2)C1(O)c1ccccc1 (configuration not stated)	none
COc1ccccc1Oc1cc(C#N)c(C#N)cc1-n1nnc2ccccc21	HIF-2a inh 46 | HIF-2a inh conf inactive | HIF-1a counter 54
Cc1ccc(NC(=S)/C(C#N)=C2/Nc3ccccc3S2)cc1	HIF-2a inh 68 (no result: MITF TRPM1 inh) | HIF-2a inh conf inactive | HIF-1a counter 56
COC(=O)C1C(=O)N(S(=O)(=O)c2ccc([N+](=O)[O-])cc2)c2ccccc21 (configuration not stated)	none (no result: MITF TRPM1 inh, LMP1 NFkB inh, KKLEB tox, CF NFkB block, Peg3 promoter)
Oc1c(N=Nc2ccc(F)cc2)ccc2ccccc12	none
NC(=O)CSc1nc(-c2ccccc2)nc2ccccc12	none (no result: LMP1 NFkB inh)
COC1(OC)N=C(N)C2(C#N)C(c3ccc(F)cc3)C12C#N (configuration not stated)	none
C=CCn1cccc(/C=C/C(=O)c2ccc(C(C)(C)C)cc2)c1=S	HIF-2a inh 70, KKLEB tox -52, Peg3 promoter 102 | HIF-2a inh conf 61 | HIF-1a counter 105
COc1cc(C(=O)O/N=C(\N)c2ccccn2)cc(OC)c1OC	none
CCCCNC(=O)C(NC(=O)c1ccc2c(c1)OCO2)C(=O)c1ccccc1 (configuration not stated)	none (no result: MITF TRPM1 inh, LMP1 NFkB inh, KKLEB tox, CF NFkB block, Peg3 promoter)
CCCn1nc([N+](=O)[O-])c(C(C#N)c2nc3ccccc3s2)c(Cl)c1=O (configuration not stated)	HIF-2a inh 52, KKLEB tox -55 | Mdm2-MdmX confirm 100
CC1(C(=O)NS(=O)(=O)c2ccccc2)CCN1C(=O)Cc1cccs1 (configuration not stated)	none (no result: MITF TRPM1 inh, LMP1 NFkB inh)
Cc1ccc(C(=O)OCC(=O)c2ccc(Br)cc2)cc1S(=O)(=O)N1CCOCC1	none
COc1ccc(C(=O)N(C)C(C)c2nccs2)cc1OC1CCN(C(C)=O)CC1 (configuration not stated)	none (no result: MITF TRPM1 inh)
N#Cc1ccc(OCc2c(-c3ccccc3)nnn2CC(=O)O)cc1	none (no result: MITF TRPM1 inh, LMP1 NFkB inh)
CN(C)C1CN(Cc2cn(Cc3ccc(F)cc3)nn2)S(=O)(=O)C1 (configuration not stated)	none (no result: MITF TRPM1 inh, LMP1 NFkB inh, KKLEB tox, CF NFkB block, Peg3 promoter)
Clc1ccc2c(c1)-c1ccccc1C1=NCCN12	HIF-2a inh 45.0, Peg3 promoter 109.7 (no result: MITF TRPM1 inh) | HIF-2a inh conf inactive | HIF-1a counter 103.9
COc1ccc(-n2nc3c(N4CCC(C(=O)NC5CCCCC5)CC4)nnc(C)c3c2C)cc1	HIF-2a inh 65, Peg3 promoter 71 | HIF-2a inh conf inactive | HIF-1a counter 60
O=C(O)COc1ccc2oc3ccccc3c2c1	HIF-2a inh 53.0 | HIF-2a inh conf 68.5 | HIF-1a counter inactive
CCc1nc2ccc(C(=O)NCCCN3CCCC3=O)cn2c1N(CC)C(C)=O	none (no result: MITF TRPM1 inh, LMP1 NFkB inh)
CCOc1ccc(-n2cnc3scc(-c4ccc(OC)c(OC)c4)c3c2=O)cc1	HIF-2a inh 41 | HIF-2a inh conf inactive | HIF-1a counter inactive
Cc1ccc(Oc2ccc(OCC(=O)Nc3ccncc3)cc2)cc1	HIF-2a inh 55 (no result: MITF TRPM1 inh, LMP1 NFkB inh) | HIF-2a inh conf 77 | HIF-1a counter 50
O=Nc1c2cc(-c3ccccc3)[nH]nc-2c2ccccc12	none
Cn1cc([N+](=O)[O-])c(C(=O)Nc2nc(-c3ccc(Cl)cc3)cs2)n1	MITF TRPM1 inh 83.2, HIF-2a inh 93.9, KKLEB tox -95.2, CF NFkB block 88.9, Peg3 promoter 106.5 | HIF-2a inh conf 86.2 | HIF-1a counter 105.0
Cn1cc([N+](=O)[O-])c(C(=O)Nc2ccn(C34CC5CC(CC(C5)C3)C4)n2)n1	HIF-2a inh 49.3 | HIF-2a inh conf 60.1 | HIF-1a counter 57.5
C=CCN=C(NC#N)SCc1ccccc1	none
COc1ccc(NC(=S)N(CCc2c(C)[nH]c3ccc(C)cc23)Cc2cccnc2)cc1	none (no result: MITF TRPM1 inh)
Oc1cc(O)cc(-c2cc3ccc(O)cc3o2)c1	HIF-2a inh 40 | HIF-2a inh conf inactive | HIF-1a counter inactive
Cc1c(CCC(=O)N2CCC[C@H]2C(=O)O)c(=O)oc2cc3oc4c(c3cc12)CCCC4	HIF-2a inh 65 | HIF-2a inh conf 79 | HIF-1a counter inactive
O=[N+]([O-])c1ccc(COc2cccc(CN3CCCCC3)c2)cc1	none
COc1cc(SC)ccc1C(=O)Nc1ccccn1	none
Cc1cncc(NCc2ccc3c(c2)OCO3)n1	none (no result: MITF TRPM1 inh, LMP1 NFkB inh)
Cc1ccc(-n2ncc(Br)c(Br)c2=O)cc1	MITF TRPM1 inh 83, HIF-2a inh 92, CF NFkB block 69, Peg3 promoter 102 | HIF-2a inh conf 99 | HIF-1a counter 102
Cc1ccc(-c2nc(NC(=O)c3nn(C)cc3[N+](=O)[O-])sc2C)cc1	MITF TRPM1 inh 85.4, HIF-2a inh 93.2, KKLEB tox -64.2, CF NFkB block 88.8, Peg3 promoter 109.0 | Mdm2-MdmX confirm 102.7 | HIF-2a inh conf 85.2 | HIF-1a counter 105.3
O=C(Nc1ccc2c(c1)OCCO2)C1c2ccccc2OCC(=O)N1CCCN1CCOCC1 (configuration not stated)	none (no result: MITF TRPM1 inh, LMP1 NFkB inh, KKLEB tox, CF NFkB block, Peg3 promoter)
COc1cccc(NC(=O)N(C)C[C@H]2Oc3cc(C#Cc4ccncc4)ccc3S(=O)(=O)N([C@H](C)CO)C[C@H]2C)c1	HIF-2a inh 43 (no result: MITF TRPM1 inh) | HIF-2a inh conf inactive | HIF-1a counter inactive
CCOC(=O)C1CCN(C(=O)c2ccc(C)o2)CC1	none

Screening data as filed in PubChem.
